Laboratory results from PubChem BioAssay (NCI).
About 79,000 compounds went through this panel and 15% of them were active in at least one assay; those are over-represented in the sample as a whole. A number with no mark means an inactive call. The source made the active and inactive calls. No stated cut-off is given here; in the data, active means growth inhibition above about 70%; inactive means the rest. Where a SMILES comes first, the peptide text is derived from it. [ ]: non-standard residue; d: D form. The star is where a group is joined. Phe(4-NO2) = N[CH](Cc1ccc([N+](=O)[O-])cc1)C(=O)O; Boc = CC(C)(C)OC(=O)*

Assays:
[1] = NCI Yeast Anticancer Drug Screen. Data for the rad50 strain (AID 155);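 further: 0% = growth of vehicle-only cultures of the same strain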; conditions: S. cerevisiae rad50 strain growth inhibition, hits give high values
Summary of the method: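 Relative growth inhibition (compound vs vehicle) was measured in yeast with a defined repair-gene alteration.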

[2] = NCI Yeast Anticancer Drug Screen. Data for the mec2-1 strain (AID 157); conditions: S. cerevisiae mec2-1 strain, hits give high values
Summary of the method: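 Mutant yeast (mec2-1) grown with compound; growth inhibition relative to vehicle control reported.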

[3] = NCI Yeast Anticancer Drug Screen. Data for the sgs1 mgt1 strain (AID 161);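 further: 0% = growth of cultures given vehicle only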; conditions: S. cerevisiae sgs1 mgt1 strain, hits give high values
Summary of the method: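 Compounds are added to genetically altered yeast, and growth is compared with cultures given vehicle alone to give percent inhibition.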

[4] = NCI Yeast Anticancer Drug Screen. Data for the cln2 rad14 strain (AID 165);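 further: 0% = growth equal to vehicle treated cultures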; conditions: S. cerevisiae cln2 rad14 strain, hits give high values
Summary of the method: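 Readout is yeast growth inhibition versus vehicle-treated controls, using a strain with cln2 and rad14 alterations exposed to compound.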

[5] = NCI Yeast Anticancer Drug Screen. Data for the bub3 strain (AID 167); conditions: S. cerevisiae bub3 mutant strain, hits give high values
Summary of the method: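 Screening used yeast with an engineered genetic alteration affecting cell cycle control. Compound-exposed cultures were compared with vehicle cultures, and reduced growth was taken as inhibition.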

[6] = NCI Yeast Anticancer Drug Screen. Data for the mlh1 rad18 strain (AID 175); conditions: S. cerevisiae mlh1 rad18 strain growth inhibition, hits give high values
Summary of the method: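 Genetically defined yeast (DNA repair-deficient) exposed to compounds; growth inhibition determined relative to vehicle.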

[7] = at 5.0 µM (retest, dose inferred, filed as 0.5)
[8] = at 50.0 µM (retest, dose inferred, filed as 5.0)

Row | Compound | growth inhibition [1, 7] | growth inhibition [1, 8] | growth inhibition ([1]; at 50.0 µM) | growth inhibition [2, 7] | growth inhibition [2, 8] | growth inhibition ([2]; at 50.0 µM) | growth inhibition [3, 7] | growth inhibition [3, 8] | growth inhibition ([3]; at 50.0 µM) | growth inhibition [4, 7] | growth inhibition [4, 8] | growth inhibition ([4]; at 50.0 µM) | growth inhibition [5, 7] | growth inhibition [5, 8] | growth inhibition ([5]; at 50.0 µM) | growth inhibition [6, 7] | growth inhibition [6, 8] | growth inhibition ([6]; at 50.0 µM)
1 | O=C1C=CC(=O)N1c1ccc2c(c1)Cc1cc(Cl)ccc1-2 | -48% | 92% (active) | 13.6% | 8% | 96% (active) | 78.3% (active) | -5% | 93% (active) | 79.2% (active) | -3% | 27% | -72% | 11% | 82% (active) | 72.3% (active) | 26% | 97% (active) | 68.9%
2 | COc1ccc(/C=C/c2ccc3ccccc3n2)cc1OC | 3% | 97% (active) | 93.8% (active) | 8% | 98% (active) | 97% (active) | 3% | 93% (active) | 97.5% (active) | 1% | 96% (active) | 83.6% (active) | 10% | 98% (active) | 95.3% (active) | -1% | 97% (active) | 95.7% (active)
3 | CNC(=O)CCC(NC(=O)OC(C)(C)C)C(=O)NC(Cc1ccc([N+](=O)[O-])cc1)C(=O)NCC(=O)NC (configuration not stated) (Boc-Glu(NHMe)-[Phe(4-NO2)]-Gly-NHMe; configuration not given here) | 9% | -1% | -5.5% | -3% | 2% | -1.65% | -7% | 3% | 8.8% | -4% | 4% | 37.6% | -15% | -1% | -1.9% | -9% | 6% | -8.8%
4 | O=Cc1c(O)ccc2ccccc12 | 12% | 99% (active) | 99.2% (active) | 8% | 98% (active) | 99.4% (active) | 11% | 99% (active) | 99.2% (active) | 6% | 99% (active) | 99% (active) | 2% | 98% (active) | 99.5% (active) | 17% | 98% (active) | 99.2% (active)
5 | Fc1ccccc1CN1COc2c(cc(Cl)c3cccnc23)C1 | 11% | 71% (active) | 99% (active) | -1% | 43% | 99.4% (active) | 2% | 98% (active) | 99.5% (active) | 1% | 98% (active) | 99.1% (active) | -11% | 99% (active) | 99.2% (active) | 5% | 98% (active) | 99.3% (active)
6 | Cc1ccc(S(=O)(=O)Nc2ccccc2SSc2ccccc2NS(=O)(=O)c2ccc(C)cc2)cc1 | 46% | 69% | 57.5% | 38% | 81% (active) | 63.8% | 59% | 76% (active) | 60.6% | 44% | 82% (active) | 68.9% | 53% | 74% (active) | 60.4% | 63% | 77% (active) | 60.5%
7 | C[N+]1(C)CCCC(OCCCCCCCCCCCCCCOC2CCC[N+](C)(C)C2)C1 (configuration not stated) | 14% | 95% (active) | 87.9% (active) | 34% | 98% (active) | 80.5% (active) | 35% | 97% (active) | 98.8% (active) | 37% | 92% (active) | 98.2% (active) | 37% | 94% (active) | 97.6% (active) | 77% (active) | 97% (active) | 99% (active)
8 | CCOC1=Cc2c(oc3c(C(C)(C)C)cc(OCC)cc23)OC(C(C)(C)C)=C1 | 22% | 95% (active) | 71.2% (active) | 22% | 98% (active) | 85.3% (active) | 28% | 97% (active) | 73.4% (active) | 13% | 96% (active) | 75.7% (active) | 32% | 98% (active) | 78.7% (active) | 44% | 94% (active) | 19.6%
9 | CC(C)C(Br)CC/C(CBr)=C(\Cl)CCl (configuration not stated) | 24% | 99% (active) | 87% (active) | 21% | 99% (active) | 85.1% (active) | 13% | 99% (active) | 92.5% (active) | 17% | 98% (active) | 90.2% (active) | 30% | 99% (active) | 92.2% (active) | 17% | 99% (active) | 56.4%
10 | Cc1nc2ccc(N=Nc3c(O)ccc4ccccc34)cc2[nH]1 | -6% | 30% | 85.3% (active) | -7% | 20% | 77.1% (active) | 11% | 35% | 91.7% (active) | -12% | 17% | 72.3% (active) | -4% | 77% (active) | 86.2% (active) | -33% | 66% | 82.5% (active)
11 | CCOC1(OCC)C(C)C(c2ccccc2)C(c2ccccc2)C1C (configuration not stated) | -3% | -1% | 79.3% (active) | -6% | -4% | 98.8% (active) | -8% | 13% | 8.1% | -4% | -2% | 98.5% (active) | -8% | -5% | 99% (active) | -9% | 9% | 98.7% (active)
12 | CCC(C)OC(=S)S (configuration not stated) | 4% | 36% | 42.9% | 8% | 44% | 33.8% | -7% | 26% | 74.2% (active) | 1% | -4% | -20.8% | 3% | 59% | 90.7% (active) | 15% | 57% | 85% (active)
13 | CCOc1ccccc1NC(=O)/C(Cl)=C(\Cl)C(=O)O | 100% (active) | 99% (active) | 99% (active) | 100% (active) | 100% (active) | 98.3% (active) | 100% (active) | 100% (active) | 95.2% (active) | 100% (active) | 99% (active) | 56.8% | 100% (active) | 100% (active) | 64.4% | 100% (active) | 100% (active) | 76% (active)
14 | CC[C@@]1(O)C[C@H](OC2CC(N(C)C)C(OC3CC(O)C(OC4CCC(=O)C(C)O4)C(C)O3)C(C)O2)c2c(cc3c(c2O)C(=O)c2c(O)cccc2C3=O)[C@H]1C(=O)OC (some centres not stated) | 95% (active) | 97% (active) | 91.2% (active) | 98% (active) | 99% (active) | 92.8% (active) | 92% (active) | 97% (active) | 91.9% (active) | 92% (active) | 98% (active) | 89.2% (active) | 95% (active) | 98% (active) | 91.8% (active) | 97% (active) | 98% (active) | 92% (active)
15 | CCCCCCCCNS(=O)(=O)c1ccc(N)cc1 | 4% | 9% | 80.8% (active) | 0% | 2% | 25.2% | 7% | 2% | 70.5% (active) | 2% | 0% | 16.8% | 1% | 0% | 61.2% | 6% | 2% | 79.2% (active)
16 | O=C(O)C(CCc1cccc2ccccc12)c1ccccc1 (configuration not stated) | 13% | 97% (active) | 99.6% (active) | 2% | 95% (active) | 99.2% (active) | 5% | 98% (active) | 99.5% (active) | -4% | 96% (active) | 99.3% (active) | 3% | 73% (active) | 99% (active) | 5% | 98% (active) | 99.4% (active)
17 | CCOP(=O)(CCC(=O)[C@@]1(O)CC[C@H]2[C@@H]3CCC4=CC(=O)CC[C@]4(C)[C@H]3CC[C@@]21C)OCC | 0% | 2% | 33.9% | 1% | 5% | 5.55% | 3% | 16% | 72.8% (active) | -1% | 2% | 59.4% | -2% | -3% | 29.8% | -4% | 7% | 39.1%
18 | OCCN1COc2cc3c(cc2C1)OCN(CCO)C3 | 1% | 11% | 17.4% | -4% | 1% | -4.9% | -1% | 14% | 13.2% | 3% | -5% | 42.9% | 1% | -3% | -6.35% | -5% | 10% | 16.2%
19 | CCOC(=O)C1=C(c2ccccc2)OC(N)=C(C#N)C1c1ccc(C)cc1 (configuration not stated) | 4% | 25% | 77.1% (active) | 0% | 66% | 89.5% (active) | 10% | 64% | 92.5% (active) | -4% | 29% | 89% (active) | 1% | 50% | 80.1% (active) | -2% | 65% | 85.9% (active)
